The source made the active and inactive calls.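 The calls were made as follows: active = viability increase at or above a cutoff of the median across tested compounds plus 3 SD (cut at about 8.5% in these data, passing the limit was not always enough); inconclusive = some gains above the cutoff, reason not given; inactive = the rest.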

From PubChem BioAssay come the findings set out here.

A short description of this experiment: doxorubicin toxicity protection in MRP-1 cells – H69AR cells, CellTiter-Glo, duplicate, MRP-1 activator project, pilot screen (AID 807).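 Also: compound pretreatment 18-22 h then 72 h combined with doxorubicin; 0% = doxorubicin alone and 100% = vehicle without doxorubicin.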 The following applies: H69AR viability with doxorubicin, CellTiter-Glo luminescence; at 10 µM; stronger effect = higher value. A general note: ATP-based viability assays read luminescence as a measure of living cells.
Turning to `Cn1c(Cn2c(=O)sc3ccccc32)nnc1SCC(=O)NCc1ccco1`, the viability increase was -4.73% (inactive).

Regarding `CCOC(=O)N1CCN(C(=O)c2ccccc2NC(=O)COc2ccccc2C)CC1`, the viability increase is -1.77% (inactive).

As to `CCCCS(=O)(=O)/C=C\C=C/S(=O)(=O)CCCC`, the viability increase is -7.95% (inactive).

As for `CC(=O)Oc1c2occc2cc2ccc(=O)oc12`, the viability increase is -2.14% (inactive).

Consider `COc1ccc(Br)cc1C1CC(=O)N2CN(Cc3ccccc3)CSC2=C1C#N` (configuration not stated), for which the viability increase is -4.64% (inactive).

Consider `Cc1nn(-c2ccccc2)c2c1C(c1ccccc1)C(C#N)=C(N)O2` (configuration not stated), for which the viability increase is -2.62% (inactive).

As to `COc1ccc2cc(CCNC(=O)C3CCCC3)c(=O)[nH]c2c1`, the viability increase was -0.27% (inactive).

As for `COc1ccc2nc(NC(=O)C3COc4ccccc4O3)sc2c1` (configuration not stated), the viability increase is 2.25% (inactive).

For the compound `O=C(CSCC(=O)N1CCOCC1)Nc1nc(-c2ccc3c(c2)OCO3)cs1`, the viability increase was -3.99% (inactive).

As to `COC(=O)c1c(C(=O)OC)c2n(c1C)Cc1ccccc1C2`, the viability increase was -1.39% (inactive).

Take `CC(=O)Nn1cc2c(=O)n(C)c(=O)n(C)c2c1`: the viability increase is 0.99% (inactive).

For the compound `O=C(NCCc1ccccc1)c1ccc(Br)o1`, the viability increase is 0.4% (inactive).

In the case of `O=C(O)CN(Cc1ccco1)S(=O)(=O)c1ccccc1`, the viability increase is -1.97% (inactive).

As for `CC1CN(CCC(=O)Nc2ccc3c(c2)CCC3)CC(C)O1` (configuration not stated), the viability increase was -0.55% (inactive).

For `Cc1cc(C)n2nc(SCC(=O)Nc3ccc(F)cc3)nc2n1`, the viability increase was -1.21% (inactive).

On to `COCCNC(=O)CN(c1cc(C(F)(F)F)ccc1Cl)S(C)(=O)=O`, for which the viability increase was -0.83% (inactive).

As to `CCN(CC)S(=O)(=O)c1cc(C(=O)Nc2ccc(Cl)cn2)ccc1C`, the viability increase was 2.78% (inactive).
